Experimental data taken from PubChem BioAssay (Tox21).
Results filed as inconclusive are left out. Calls of active or inactive are those of the source. Unless noted, calls follow the shape of the dose curve; as a rule, active = well fitted curve in the direction sought with a large enough effect in the repeat runs; inconclusive = weak or mixed curves; inactive = no such curve, though single readings can be large; an effect the other way counts as inactive or inconclusive.

Columns and labels:
[1] = qHTS assay to identify small molecule agonists of the androgen receptor (AR) signaling pathway in the presence of an antagonist - cell viability counter screen (AID 1259379); also: nearly all actives have a fitted effect of over 25% in size; also: potency is read from the fitted curve at half-maximal effect;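 as to activity change, negative = cytotoxicity: MDA-kb2 human breast cancer cells carrying an MMTV luciferase reporter; series mostly up to about 92 µM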
Outline: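 A CellTiter-Fluor read-out measured viability of MDA-kb2 reporter cells (MMTV promoter with AR and GR response elements). Treatment: nilutamide 3.0uM final with compounds at 15 concentrations, 16 hr, 37C, 0% CO2.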

[2] = qHTS assay to identify small molecule agonists of the estrogen receptor beta (ER-beta) signaling pathway - cell viability counter screen (AID 1259380); also: nearly all actives have a fitted effect of over 30% in size; also: potency is read from the fitted curve at half-maximal effect
Outline: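 Cells used were ER-beta-UAS-bla HEK293T in medium with 2% charcoal-stripped FBS. They were treated for 16 hr at 37C. Viability came from CellTiter-Glo luminescence.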

[3] = biological target: Estrogen receptor (Homo sapiens) (UniProt P03372); experiment: qHTS assay to identify small molecule agonists of the estrogen receptor alpha (ER-alpha) signaling pathway in the presence of an antagonist (AID 1259383; calls by dose curve; also: nearly all actives have a fitted effect of over 15% in size; also: potency is read from the fitted curve at half-maximal effect)
Estrogen receptor (Homo sapiens), sequence (P03372 whole entry, looked up): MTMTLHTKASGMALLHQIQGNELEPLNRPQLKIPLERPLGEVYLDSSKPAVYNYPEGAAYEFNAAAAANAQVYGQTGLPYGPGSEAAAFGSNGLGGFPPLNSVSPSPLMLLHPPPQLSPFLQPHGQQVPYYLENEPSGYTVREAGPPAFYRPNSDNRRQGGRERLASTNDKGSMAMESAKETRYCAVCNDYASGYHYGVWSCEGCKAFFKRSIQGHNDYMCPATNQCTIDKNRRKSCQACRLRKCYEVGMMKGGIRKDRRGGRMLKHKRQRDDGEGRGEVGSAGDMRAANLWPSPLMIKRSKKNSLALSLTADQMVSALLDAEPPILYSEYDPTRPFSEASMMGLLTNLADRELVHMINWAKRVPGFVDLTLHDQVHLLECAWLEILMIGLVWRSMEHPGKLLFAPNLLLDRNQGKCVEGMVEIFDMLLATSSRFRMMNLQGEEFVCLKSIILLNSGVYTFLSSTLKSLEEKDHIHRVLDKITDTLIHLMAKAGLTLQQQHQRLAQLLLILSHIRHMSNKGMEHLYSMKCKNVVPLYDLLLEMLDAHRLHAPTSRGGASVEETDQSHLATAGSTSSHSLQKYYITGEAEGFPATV
Outline: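 Using VM7Luc4E2 cells seeded 24hr before treatment, antagonist ICI-182,780 (10.0nM final) was added, followed by compounds at 15 concentrations. Plates incubated 22hr; ONE-Glo luminescence quantified reporter activity.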

[4] = qHTS assay to identify small molecule agonists or antagonists of the thyroid stimulating hormone receptor (TSHR) signaling pathway - wild type cell line counter screen (AID 1259384; calls by dose curve)
Outline: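 Wild-type Hek293 cells, 800/well, 18 h at 37C, then compound with Ro20-1724 for 30 min RT. cAMP by HTRF (cAMP-d2/anti-cAMP cryptate), 1 h RT, fluorescence read. 15 concentrations, triplicates.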

[5] = biological target: Thyrotropin receptor (Homo sapiens) (UniProt P16473); experiment: qHTS assay to identify small molecule antagonists of the thyroid stimulating hormone receptor (TSHR) signaling pathway (AID 1259385; calls by dose curve; also: nearly all actives have a fitted effect of over 20% in size)
Thyrotropin receptor (Homo sapiens), sequence (P16473 whole entry, looked up): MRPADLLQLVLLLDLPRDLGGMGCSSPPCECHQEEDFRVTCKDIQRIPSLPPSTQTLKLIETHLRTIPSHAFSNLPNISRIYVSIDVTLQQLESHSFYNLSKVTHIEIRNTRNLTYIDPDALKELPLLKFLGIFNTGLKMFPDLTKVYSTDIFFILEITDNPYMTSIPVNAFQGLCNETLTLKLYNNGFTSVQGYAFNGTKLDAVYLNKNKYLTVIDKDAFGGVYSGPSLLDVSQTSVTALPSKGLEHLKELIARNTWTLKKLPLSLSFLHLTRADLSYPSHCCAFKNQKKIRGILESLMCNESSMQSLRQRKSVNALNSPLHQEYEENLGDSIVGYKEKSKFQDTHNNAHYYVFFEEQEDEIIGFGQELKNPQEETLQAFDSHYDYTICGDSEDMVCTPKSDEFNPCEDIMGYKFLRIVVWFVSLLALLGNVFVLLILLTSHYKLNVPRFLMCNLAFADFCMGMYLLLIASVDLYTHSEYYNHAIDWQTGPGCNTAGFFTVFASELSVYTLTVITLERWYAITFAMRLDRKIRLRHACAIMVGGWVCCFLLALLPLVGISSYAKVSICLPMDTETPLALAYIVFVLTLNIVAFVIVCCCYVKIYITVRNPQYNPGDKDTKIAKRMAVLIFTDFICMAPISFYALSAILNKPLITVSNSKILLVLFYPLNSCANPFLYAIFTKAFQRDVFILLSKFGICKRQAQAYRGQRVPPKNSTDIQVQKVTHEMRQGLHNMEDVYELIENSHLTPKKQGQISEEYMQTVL
Outline: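 TSHR-HEK293 cells (800/well) plated 18 h, then compounds with Ro20-1724 and TSH at 1.5 ng/mL final, 30 min at room temperature. cAMP quantified by HTRF (cAMP-d2/anti-cAMP-cryptate, 1 h); 15 concentrations in triplicate.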

[6] = qHTS assay to identify small molecule agonists of the estrogen receptor alpha (ER-alpha) signaling pathway in the presence of an antagonist - cell viability counter screen (AID 1259386);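 also: cells exposed to compounds for 22 h at 37 °C before the viability read; nearly all actives have a fitted effect of over 30% in size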; also: potency is read from the fitted curve at half-maximal effect; as to activity change, negative = cytotoxicity: series mostly up to about 92 µM
Outline: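 ICI-182,780 at 10.0nM final accompanies the compound titration (15 concentrations, 22hr, 37C) on VM7Luc4E2 cells. The CellTiter-Fluor fluorescence readout runs in the same wells as the luciferase assay.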

[7] = qHTS assay to identify small molecule antagonists of the estrogen receptor beta (ER-beta) signaling pathway - cell viability counter screen (AID 1259382); also: series mostly up to about 92 µM; nearly all actives have a fitted effect of over 55% in size
Outline: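 Agonist-stimulated (1nM E2) ER-beta-UAS-bla HEK293T cells are incubated with library compounds for 16 hr at 37C. Cell viability is then assessed in the reporter-assay wells by adding CellTiter-Glo and reading luminescence after 30 min.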

[8] = biological target: Androgen receptor (Homo sapiens) (UniProt P10275); experiment: qHTS assay to identify small molecule agonists of the androgen receptor (AR) signaling pathway in the presence of an antagonist (AID 1259381; calls by dose curve; also: nearly all actives have a fitted effect of over 15% in size)
Androgen receptor (Homo sapiens), sequence (P10275 whole entry, looked up): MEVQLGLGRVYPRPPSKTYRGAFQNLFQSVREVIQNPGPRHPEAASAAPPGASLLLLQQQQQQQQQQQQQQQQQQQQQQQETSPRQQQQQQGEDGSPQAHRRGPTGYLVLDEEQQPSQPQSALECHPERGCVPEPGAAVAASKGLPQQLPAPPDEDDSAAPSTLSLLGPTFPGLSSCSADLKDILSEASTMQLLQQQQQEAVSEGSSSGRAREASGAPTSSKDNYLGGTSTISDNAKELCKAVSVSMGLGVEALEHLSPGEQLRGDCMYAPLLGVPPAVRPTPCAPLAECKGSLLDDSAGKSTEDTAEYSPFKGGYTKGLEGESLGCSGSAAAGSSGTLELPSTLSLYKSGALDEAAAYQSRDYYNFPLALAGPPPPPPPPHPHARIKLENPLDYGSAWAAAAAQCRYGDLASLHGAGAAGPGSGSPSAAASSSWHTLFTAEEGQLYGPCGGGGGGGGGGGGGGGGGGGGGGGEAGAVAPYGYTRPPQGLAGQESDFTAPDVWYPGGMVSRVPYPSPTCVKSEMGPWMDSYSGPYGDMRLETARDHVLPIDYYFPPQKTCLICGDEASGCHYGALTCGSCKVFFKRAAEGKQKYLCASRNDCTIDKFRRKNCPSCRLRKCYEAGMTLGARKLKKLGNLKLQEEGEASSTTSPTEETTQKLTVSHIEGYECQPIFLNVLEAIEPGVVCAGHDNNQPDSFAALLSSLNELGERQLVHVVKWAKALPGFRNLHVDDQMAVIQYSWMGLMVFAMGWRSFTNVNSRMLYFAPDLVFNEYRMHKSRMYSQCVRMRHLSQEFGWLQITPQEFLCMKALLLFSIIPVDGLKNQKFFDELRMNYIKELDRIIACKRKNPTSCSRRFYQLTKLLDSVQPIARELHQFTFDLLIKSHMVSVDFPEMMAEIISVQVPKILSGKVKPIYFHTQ
Outline: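 Using human MDA-kb2 cells with an MMTV promoter–luciferase construct (AR and GR response elements), agonist activity is scored under 3.0uM nilutamide (final) co-treatment; 16hr incubation, 37C, luminescence readout via ONE-Glo.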
% is scaled to controls: 0 for no effect and ±100 for the full control effect.

CC(C)CCCCCOC(=O)CS
inactive: Potency [1] | Potency [2] | Potency [3] | outcome [4] | Potency [5] | Potency [6]

Cc1ccc(S(=O)(=O)NC(=O)NC2CCCC2)cc1
inactive: Potency [1] | Potency [2] | outcome [4] | Potency [5] | Potency [6]

COc1ccc(C(=O)c2ccc(C)cc2)c(O)c1
inactive: Potency [1] | Potency [2] | Potency [7] | outcome [4] | Potency [6]

CNc1ccccc1
inactive: Potency [1] | Potency [2] | Potency [7] | Potency [3] | Potency [6]

Nc1ccc(C(=O)Oc2ccccc2)c(O)c1
inactive: Potency [1] | Potency [2] | Potency [7] | Potency [3] | outcome [4] | Potency [5] | Potency [6]

O=P(c1ccccc1)(c1ccccc1)c1ccccc1
inactive: Potency [1] | Potency [2] | Potency [7] | Potency [3] | outcome [4] | Potency [5] | Potency [6]

O=C(O)c1cccc(C(=O)O)c1C(=O)O
active: Potency [2] 13.8 µM
inactive: Potency [1] | Potency [8] | Potency [3] | outcome [4] | Potency [5] | Potency [6]

CCc1c(C)[nH]c2c1C(=O)C(CN1CCOCC1)CC2 (stereo unspecified)
inactive: Potency [1] | Potency [2] | Potency [7] | outcome [4] | Potency [5] | Potency [6]

CC(C)CC(C)(C)C
inactive: Potency [1] | outcome [4] | Potency [5] | Potency [6]
active: Potency [2] 35.7 µM

Oc1ccc(CCNCCCCCCNCCc2ccccc2)cc1O
inactive: Potency [1] | Potency [2] | outcome [4] | Potency [5]

CC(C)NC(=O)c1ccccc1N
inactive: Potency [1] | Potency [2] | Potency [7] | outcome [4] | Potency [5] | Potency [6]

O=C(O)c1cc(C(=O)O)cc([N+](=O)[O-])c1
inactive: Potency [1] | Potency [2] | Potency [7] | outcome [4] | Potency [5] | Potency [6]

CCCCCCCCCCCCCCCCN
inactive: Potency [1] | Potency [2] | Potency [7] | Potency [3] | outcome [4] | Potency [5] | Potency [6]

O=[N+]([O-])c1cccc(I)c1
inactive: Potency [1] | Potency [2] | Potency [3] | outcome [4] | Potency [5] | Potency [6]

O=C(O)COCC(=O)O
inactive: Potency [1] | Potency [2] | Potency [7] | outcome [4] | Potency [5] | Potency [6]

CC(COc1ccccc1)NC(C)C(O)c1ccc(O)cc1 (stereo unspecified)
inactive: Potency [1] | Potency [2] | Potency [7] | outcome [4] | Potency [5] | Potency [6]

c1ccc(-c2ccc(-c3ccccc3)cc2)cc1
inactive: activity change, negative = cytotoxicity [1] -0.211% [at 19 µM] | activity change, negative = cytotoxicity [2] 0.175% [at 19 µM] | activity change, negative = cytotoxicity [7] -1.89% [at 19 µM] | activity change, negative = cytotoxicity [6] 0.383% [at 19 µM]

Cc1cc(C)c(C)c(O)c1
inactive: Potency [1] | Potency [2] | Potency [7] | outcome [4] | Potency [5] | Potency [6]

Cc1cc(C)n(CO)n1
inactive: Potency [1] | Potency [2] | Potency [7] | outcome [4] | Potency [5] | Potency [6]

CCCCCCCCCCCCSCCOCCO
inactive: Potency [1] | Potency [2] | Potency [7] | outcome [4] | Potency [5] | Potency [6]

C=CC(=O)NC(C)(C)C
inactive: Potency [1] | Potency [2] | Potency [7] | Potency [3] | outcome [4] | Potency [5] | Potency [6]

CCc1ccc2c(c1)C(=O)c1ccccc1C2=O
active: Potency [3] 2.43 µM
inactive: Potency [1] | Potency [2] | Potency [7] | outcome [4] | Potency [5] | Potency [6]

CCCCCCCCCCCCSC#N
inactive: Potency [1] | Potency [7] | Potency [3] | outcome [4] | Potency [5] | Potency [6]

[O-][n+]1ccc(Cl)cc1
inactive: Potency [1] | Potency [7] | Potency [6]

CC(C)C/C=C(\C=O)c1ccccc1
inactive: Potency [2] | Potency [7] | Potency [3] | outcome [4] | Potency [5]

CC(C)(C)N
inactive: Potency [2] | Potency [7] | Potency [3] | outcome [4] | Potency [5] | Potency [6]

CS(C)=O
inactive: Potency [2] | Potency [7] | outcome [4] | Potency [5] | Potency [6]

Nc1nc(Cl)nc2c1ncn2[C@H]1C[C@H](O)[C@@H](CO)O1
inactive: Potency [1] | Potency [2] | Potency [6]

Cc1c(Nc2ncccc2C(=O)O)cccc1C(F)(F)F
inactive: Potency [1] | outcome [4] | Potency [5] | Potency [6]
active: Potency [2] 8.41 µM

CC(=O)S[C@H](C(=O)N[C@H]1Cc2ccccc2[C@H]2CCC[C@@H](C(=O)O)N2C1=O)C(C)C
inactive: Potency [1] | Potency [7] | outcome [4] | Potency [5] | Potency [6]

SCCOCCOCCS
inactive: Potency [7] | Potency [3] | Potency [6]

Clc1ccccc1-c1nc(-c2ccncc2)no1
inactive: Potency [1] | Potency [2] | outcome [4] | Potency [5] | Potency [6]

CCCCCCCCOCCCN
inactive: Potency [1] | Potency [8] | Potency [3] | outcome [4] | Potency [5]

O=C(O)c1cccnc1Nc1cccc(C(F)(F)F)c1
inactive: Potency [1] | Potency [3] | Potency [6]

COC(=O)Cc1cccc2ccccc12
inactive: Potency [1] | Potency [8] | Potency [7] | Potency [3] | outcome [4] | Potency [5] | Potency [6]

Nc1ccc(-c2ccc(F)cc2)cc1
inactive: Potency [1] | Potency [2] | outcome [4] | Potency [5] | Potency [6]

CC(C)Oc1ccccc1O
inactive: Potency [1] | Potency [7] | Potency [3] | outcome [4] | Potency [5] | Potency [6]

O=S(=O)(O)c1cc(Cl)c(Cl)cc1Cl
inactive: Potency [8] | Potency [3] | outcome [4] | Potency [5] | Potency [6]

CCCCC(CC)COCCC#N (stereo unspecified)
inactive: Potency [1] | Potency [2] | outcome [4] | Potency [5] | Potency [6]

OCC(O)c1ccccc1 (stereo unspecified)
inactive: Potency [1] | Potency [3] | outcome [4] | Potency [5] | Potency [6]

O=Cc1ccc([N+](=O)[O-])cc1
inactive: Potency [2] | outcome [4] | Potency [5] | Potency [6]

CCCCOC(=O)CC#N
inactive: Potency [2] | Potency [7] | Potency [3] | outcome [4] | Potency [5] | Potency [6]

CCCCCCCCCC(C)C=O (stereo unspecified)
active: Potency [2] 48.6 µM
inactive: outcome [4] | Potency [5] | Potency [6]

Clc1cc(Cl)c2c(c1)N=C1CCCCCN1C2
inactive: Potency [1] | Potency [7] | Potency [3] | outcome [4] | Potency [5]

CC[C@H](NC(C)C)[C@H](O)c1ccc(O)c2[nH]c(=O)ccc12
inactive: Potency [2] | Potency [8] | Potency [7] | Potency [6]

Cc1ccc(NC(=O)c2ccc(CN3CCN(C)CC3)cc2)cc1Nc1nccc(-c2cccnc2)n1
inactive: Potency [1] | Potency [8] | Potency [7] | Potency [3] | outcome [4]

N#Cc1ccc(CC(=O)c2cccc(C(F)(F)F)c2)cc1
inactive: Potency [1] | Potency [7] | outcome [4] | Potency [5] | Potency [6]

O=C(OCCN1CCOCC1)c1cccnc1Nc1cccc(C(F)(F)F)c1
inactive: Potency [1] | Potency [8] | Potency [7] | Potency [3] | outcome [4] | Potency [5] | Potency [6]

C/C(=C\C(C)CC(C)CC(C)C)C1CC(=O)OC1=O (stereo unspecified)
inactive: Potency [1] | Potency [7] | Potency [3] | outcome [4] | Potency [5] | Potency [6]

CCCCCCC/C=C/C=O
inactive: Potency [2] | Potency [7] | Potency [3] | outcome [4] | Potency [5] | Potency [6]

CC(C)C[C@H](NC(=O)[C@H](Cc1ccccc1)NC(=O)c1cnccn1)B(O)O
inactive: outcome [4] | Potency [5]
active: Potency [1] 0.0473 µM | Potency [2] 4.22 µM | Potency [6] 0.841 µM

C1=COCCC1
inactive: Potency [1] | Potency [7] | Potency [6]

C[C@]12CCC(=O)C=C1[C@@H]1C[C@@H]1[C@H]1[C@@H]3[C@@H]4C[C@@H]4[C@@]4(CCC(=O)O4)[C@@]3(C)CC[C@@H]12
inactive: Potency [7] | Potency [6]

CC1=C(C)C(=O)C(C(CCCCCC(=O)O)c2ccccc2)=C(C)C1=O (stereo unspecified)
inactive: Potency [1] | Potency [7] | Potency [3] | Potency [6]

OCCOc1cccc(OCCO)c1
inactive: Potency [2] | Potency [7] | outcome [4] | Potency [5] | Potency [6]

O=[N+]([O-])c1ccc(Cl)cc1Cl
inactive: Potency [2] | Potency [7] | outcome [4] | Potency [5] | Potency [6]

O=C(O)CNc1ccccc1
inactive: Potency [2] | Potency [7] | outcome [4] | Potency [5] | Potency [6]

CCc1cnc(C(=O)O)c(C(=O)O)c1
inactive: Potency [1] | Potency [7] | Potency [6]

COC(=O)C(C)(C)C
inactive: Potency [7] | outcome [4] | Potency [5] | Potency [6]

COc1cc(CNC(=O)CCCC/C=C/C(C)C)ccc1O
inactive: Potency [1] | Potency [7] | Potency [3] | outcome [4] | Potency [5] | Potency [6]

Cc1c(Cl)cccc1Nc1ccccc1C(=O)O
inactive: Potency [1] | Potency [2] | outcome [4] | Potency [5] | Potency [6]
